Reference: publication PMC4336329 (PLoS ONE, 2015)
The whole screen tested about 310,000 compounds, of which about 14,000 (4.5%) showed an effect of 50% or more. The effect is printed as a negative number. Many of the other results were omitted from the sample, so strong results are more common in it than they were.

The molecules below were run against human ether-à-go-go-related gene (hERG) potassium channel (human, UniProt Q12809) (assay: primary screen, population patch clamp on CHO cells stably expressing hERG; higher = less effect of the substance).
Chain of human ether-à-go-go-related gene (hERG) potassium channel (Q12809 whole entry, looked up): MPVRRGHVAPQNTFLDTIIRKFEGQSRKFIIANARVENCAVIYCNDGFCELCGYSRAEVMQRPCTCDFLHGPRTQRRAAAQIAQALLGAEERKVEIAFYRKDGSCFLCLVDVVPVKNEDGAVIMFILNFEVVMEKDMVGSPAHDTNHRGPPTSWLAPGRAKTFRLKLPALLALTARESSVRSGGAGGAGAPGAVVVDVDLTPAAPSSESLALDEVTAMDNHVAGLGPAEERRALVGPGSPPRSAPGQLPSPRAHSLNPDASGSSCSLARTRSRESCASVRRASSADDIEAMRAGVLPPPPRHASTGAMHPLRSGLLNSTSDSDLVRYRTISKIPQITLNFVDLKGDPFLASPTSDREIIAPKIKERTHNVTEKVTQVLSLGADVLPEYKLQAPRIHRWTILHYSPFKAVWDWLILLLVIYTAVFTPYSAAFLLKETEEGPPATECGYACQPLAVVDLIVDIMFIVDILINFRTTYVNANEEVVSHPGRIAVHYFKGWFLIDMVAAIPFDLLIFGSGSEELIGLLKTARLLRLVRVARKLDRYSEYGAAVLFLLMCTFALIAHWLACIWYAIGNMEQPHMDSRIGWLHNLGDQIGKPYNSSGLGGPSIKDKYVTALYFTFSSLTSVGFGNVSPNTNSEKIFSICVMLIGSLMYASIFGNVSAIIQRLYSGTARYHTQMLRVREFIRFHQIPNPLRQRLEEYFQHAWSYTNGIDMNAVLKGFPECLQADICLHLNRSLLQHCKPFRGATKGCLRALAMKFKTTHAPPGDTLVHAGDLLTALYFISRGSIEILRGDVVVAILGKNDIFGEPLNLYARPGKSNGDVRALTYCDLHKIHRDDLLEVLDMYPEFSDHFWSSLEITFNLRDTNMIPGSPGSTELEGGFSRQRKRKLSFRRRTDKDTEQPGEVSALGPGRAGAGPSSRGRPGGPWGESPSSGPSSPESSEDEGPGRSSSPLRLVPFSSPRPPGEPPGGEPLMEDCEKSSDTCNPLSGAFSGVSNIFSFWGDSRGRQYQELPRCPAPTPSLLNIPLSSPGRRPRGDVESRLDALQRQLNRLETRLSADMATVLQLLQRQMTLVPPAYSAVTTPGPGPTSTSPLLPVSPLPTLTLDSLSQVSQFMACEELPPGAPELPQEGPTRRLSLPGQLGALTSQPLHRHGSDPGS
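Further: peak tail current of the secondary pulse compared with the same well before compound.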

| SMILES | hERG current change (%, negative = inhibition) at 10uM |
| --- | --- |
| O=C(Nc1ccnn1C1CCN(Cc2cc(Cl)ccc2O)CC1)c1cccnc1 | -9.31% |
| Cc1cc(C)c(S(=O)(=O)Nc2nccs2)c(C)c1 | 0.875% |
| CC(=O)N1CCN(S(=O)(=O)c2cccc(C(=O)NCCc3ccc(Cl)cc3)c2)CC1 | -12.1% |
| O=S(=O)(Nc1ncccn1)c1ccc(NC(=S)NCc2cccnc2)cc1 | 33.8% |
| CCCCN=Cc1c(C)[nH]n(-c2ccccc2)c1=S | -4.64% |
| c1ccc(-c2csc3ncnc(N4CCN(Cc5ccc6c(c5)OCO6)CC4)c23)cc1 | -57.6% |
| Cc1cc2c(c(=O)n1CCN(C)C)C(c1ccncc1)C(C#N)=C(N)O2 (centres unmarked) | 19.6% |
| Cc1cccc(NC(=O)CCN2CCC(C(N)=O)CC2)c1 | 9.57% |
| O=Cc1cc(-c2ccccc2)[nH]c1-c1ccccc1 | 22.5% |
| CC(C)(C)c1cc(C(=O)NNc2cccc(Cl)c2)n(Cc2ccccc2)n1 | -4.28% |
| COc1ccccc1CNC(=O)c1c(O)c2cc(OC)c(OC)cc2[nH]c1=O | 6.86% |
| O=C(Nc1cc(S(=O)(=O)N2CCCCC2)ccc1N1CCCCC1)c1ccncc1 | -52.4% |
| O=C(NCc1ccccc1CN1CCCC1)C1CCN(S(=O)(=O)c2ccc(F)c(F)c2)CC1 | -59.1% |
| COC(=O)c1cc(OC)c(OC)cc1NCC(=O)Nc1cccc(C(F)(F)F)c1 | 13.8% |
| O=C(CSC1=Nc2ccccc2C2=NC(CC(=O)NCc3ccco3)C(=O)N12)NCc1ccco1 (centres unmarked) | 7.61% |
| CC(C)(O)[C@H]1Cc2cc3ccc(=O)oc3cc2O1 | 21.2% |
| O=C(c1ccccc1)c1ccccc1N/C=C/c1nnnn1-c1ccccc1 | 1.11% |
| O=C(c1ccc(-n2ccnc2)cc1)N1CCCC(CO)(Cc2cccc(Cl)c2)C1 (centres unmarked) | -60.4% |
| Cc1cccc(NC(=O)CCc2ccc(S(=O)(=O)NC3CCCCC3)cc2)c1 | 14.4% |
| COc1ccc(NC(=O)N2CCCC(c3nc(-c4ccc(OC)cc4)no3)C2)cc1 (centres unmarked) | -4.38% |
| CCCCNc1ncnc2sc3c(c12)CCN(CCC)C3 | -76% |
| CC(=O)Nc1ccc(OCC(O)CN2CCN(c3cc(Cl)ccc3C)CC2)cc1 (centres unmarked) | -30.8% |

| SMILES | hERG current change (%, negative = inhibition) at 10uM |
| --- | --- |
| COc1ccc(NC(=O)OCCN2CCN(Cc3ccccc3)CCC2=O)cc1 | -9.25% |
| COc1ccccc1-n1c(SCC(=O)NC2CC2)nc2ccccc2c1=O | -23.1% |
| O=C(Nc1ccccc1Cl)N1CCN(c2ccc3nnc(-c4ccc(F)cc4)n3n2)CC1 | -42.1% |
| Cc1ccccc1-c1nnc(CS(=O)(=O)c2ccccc2)o1 | -19.2% |
| O=C(CSc1ccc2nnc(-c3ccccn3)n2n1)NCC1CCCO1 (centres unmarked) | -8.53% |
| COc1ccc(CC(=O)OCc2cc3ccc(C)cc3[nH]c2=O)cc1 | 9.18% |
| c1ccc(-c2noc(-c3ccccc3-c3ccccc3)n2)cc1 | 5.26% |
| O=C(Oc1ccc(/C=N/NC(=O)c2ccccn2)cc1)c1cccc(Br)c1 | 11.4% |
| COc1ccccc1C(c1nnnn1Cc1ccccc1)N1CCN(C2CCCC2)CC1.Cl (centres unmarked) | -35.5% |
| Cc1ccc(-n2c(=O)[nH]c3c(C(N)=O)nc(C(C)C)nc32)cc1 | 15.1% |
| COc1ccc(C(=O)Cn2nc(CNc3ccc(Br)cc3)[n+]3c2CCCCC3)cc1.[Br-] | 15.4% |
| Cc1ccc(CNc2nc(-c3cccnc3)nc3ccccc23)cc1 | 8.72% |
| COC(=O)CN1C(CN2CCOCC2)=Nc2ccc(Br)cc2C1c1ccccc1 (centres unmarked) | -75.3% |
| COc1ccc(CN2CCN(C(=O)Cc3ccccc3)CC2)c(OC)c1 | -31.5% |
| CCC(CC)COC(=O)C(C#N)c1nc2ccccc2nc1N1CCOCC1 (centres unmarked) | -7.91% |
| O=C(CN(Cc1ccccc1)S(=O)(=O)c1ccc(F)cc1)NCc1cccnc1 | -57.8% |
| CCN(CC(=O)Nc1ccc(OC)cc1)CC(=O)Nc1ccc(Cl)cc1F | -6.34% |
| O=C(Nc1ccccc1N1CCCC1)c1ccccc1F | -3.26% |
| CCOC(=O)N1CCN(C(=O)/C(=C/c2ccccc2OC)NC(=O)c2ccccc2)CC1 | -37.9% |
| Cc1[nH]c2ccccc2c1C(=O)CN1CC(C)CC(C)C1 (centres unmarked) | 0.738% |
| Cl.OC(CN1C2=NCCCN2c2ccccc21)c1ccc(Br)cc1 (centres unmarked) | -83.9% |
| COc1cc(OC)cc(C(=O)OCC(=O)c2cc(C)n(CC3CCCO3)c2C)c1 (centres unmarked) | -39% |
